The source of these data is PubChem BioAssay AID651597 (National Center for Advancing Translational Sciences (NCATS), 2012).

Structures are written as SMILES. The campaign covered roughly 1,100 compounds. About 390 (35%) were called active. Not shown: some 30% with an inconclusive outcome. The list shows a part of the results. A number with no mark means an inactive call. Calls follow the shape of the dose curve; as a rule, active = well fitted inhibition curve with a large enough effect; inconclusive = small, poorly fitted or top-dose-only effect; inactive = flat fitted curve, though single readings scatter.
% is scaled to controls: 0 for no effect and ±100 for the full control effect; potency is read from the fitted curve at half-maximal effect.

In this test the target is Luciferin 4-monooxygenase (Photinus pyralis) (UniProt P08659). The test is described as follows: qHTS of Nrf2 Activators: Hit Validation in Secondary FLuc Assay. Also: nearly all actives have a fitted effect of over 65% in size. The note with it: firefly luciferase inhibition counter-screen, luminescence; series mostly up to 57.5 µM; activity, negative = inhibition: at the top concentration. An excerpt:
Many diseases have some form of oxidative stress injury and ties to inflammation, causing a host of problems for the patient. The antioxidant response element (ARE) plays an important role in alleviating the harmful effects of oxidative stress. The antioxidant response element (ARE) is a transcriptional regulatory element involved in the activation of genes coding for a number of antioxidant proteins and detoxifying enzymes. These enzymes work in concert to protect tissues from oxidative insults and chemical toxicities in human hepatocytes and immune cells. The protective effects of ARE activation are primarily triggered through Nrf2 (NF-E2-related factor) binding to and activating AREs. It is known that Nrf2 controls the production of over 250 antioxidant and detoxification proteins (Hu et al., 2006), thereby protecting tissues by increasing cellular antioxidant content and suppressing inflammatory signaling pathways. The transcription factor Nrf2 is a central link between oxidative chemicals, such as phenolic antioxidants and electrophilic compounds, and the activation of ARE. Nrf2 levels are constitutively low as a consequence of its interaction with Keap1, which targets its degradation (Zipper and Mulcahy, 2002). Electrophiles react with key cysteine residues in Keap1, releasing Nrf2 and allowing its translocation to the nucleus. Once within the nucleus, Nrf2 complexes with coactivators such as p300, and binds to the AREs to induce gene transcription of cytoprotective enzymes, resulting in the prevention of toxicity. Activation of Nrf2 protects tissues by increasing cellular antioxidant content and suppressing inflammatory signaling pathways. Identifying novel and potent Nrf2 activators by using the AREc32 cell line to detect ARE activation by small molecules will lead to the identification and development of probes to study protective pathways in multiple tissues. These specific probes are essential to study the ARE pathway, and eventually to determine whether this pathway does activate genes that could protect against a host of diseases, including cardiovascular diseases, obesity, diabetes, Alzheimer's, and Parkinson's disease.
This project's aim is to identify novel and potent Nrf2 activators by using the AREc32 cell line to detect ARE activation by small molecules, which will lead to the identification and development of probes to study the ARE pathway. In this counter assay, we aim to identify false positive as identified from this primary assay using an FLuc assay with an inhibiting read-out.
NIH Chemical Genomics Center [NCGC]
NIH Molecular Libraries Probe Centers Network [MLPCN]
Assay Submitter (PI): Curtis Klaassen, University of Kansas Medical Center
Assess whether an activator in the primary assay potentially causes such activation by inhibitor-induced stabilization of the firefly luciferase reporter enzyme by determining whether it inhibits firefly luciferase in the presence of Km concentrations of its substrates (ATP and D-luciferin).
For the compound `Cc1cccc(C(=O)Nc2nnc(SCC(=O)NCc3ccco3)s2)c1`, the Potency is 2.39 µM (active).

Turning to `Clc1ccccc1Nc1ncnc(-n2cccc2)n1`, the Potency was 2.13 µM (active).

Take `CC(=CCOc1ccc2ccc(=O)oc2c1)C1=CC(=O)C(C)(C)O1`: the “activity, negative = inhibition” value was -24.9%.

On to `O=C(O)c1ccc([N+](=O)[O-])c([N+](=O)[O-])c1`, for which the “activity, negative = inhibition” value is -1.27%.

For the compound `Clc1cccc(/C=N\Nc2nccs2)c1`, the Potency was 4.78 µM (active).

Take `O=C(Nc1ccc(Cl)c(Cl)c1)c1ccco1`: the Potency is 9.53 µM (active).

Take `CCOc1ccc(-n2c(O)c(N=Nc3ccc([N+](=O)[O-])cc3)c(=O)[nH]c2=O)cc1`: the “activity, negative = inhibition” value was -3.35%.

For `Cn1c(O)c(N=Nc2ccc(S(=O)(=O)N3CCOCC3)cc2)c(=O)n(C)c1=O`, the “activity, negative = inhibition” value is -18.4%.

With `O=C1c2ccccc2-c2cc3ccccc3cc21`, the Potency was 4.78 µM (active).

On to `NC(=O)c1c(NC(=O)c2ccccc2F)sc2c1CCC2`, for which the Potency was 1.35 µM (active).

For the compound `Fc1cccc(F)c1-c1nc(-c2ccc(Cl)cc2)no1`, the Potency is 2.13 µM (active).
